Screens: PubChem, National Center for Advancing Translational Sciences (NCATS)
EPAC1 antag – EPAC1 (human) antagonism; AID 720709; EPAC1 GEF assay, Rap1b-BODIPY-GDP exchange fluorescence; Potency, µM (doses to about 115 µM), inactives show at the highest dose activity change, negative = inhibition, most hits filed as inhibitors; hit rate 0.14% among 360,000;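 further: plate controls were vehicle for no effect and positive control for full effect; nearly all actives have a fitted effect of over 50% in size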
EPAC1 agonist – EPAC1 (human) agonism; hit rate 0.073% among 360,000; EPAC1 agonist qHTS, biochemical assay; response scale: 100% = response to 6.5 mM cAMP; O95398; Potency, µM (doses to about 154 µM), without a hit: top-dose activation, usual class: activators; further: nearly all actives have a fitted effect of over 60% in size
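EPAC1 100 nM, Rap1B–BODIPY-GDP 250 nM, unlabeled GDP 50 uM; compound titration; 5 min RT; kinetic read ex480/em540 at 5-min intervals ×30 min; data normalized to 6.5 mM cAMP agonist control.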
EPAC2 agonist – EPAC2 (human) agonism. Potency, µM (doses to about 154 µM), inactives show at the top dose activation, actives largely listed as activators. Q8WZA2. AID 720711. EPAC2 activation, biochemical qHTS; response scale: 100% = 6.5 mM cAMP response. hit rate 0.079% among 360,000; further: nearly all actives have a fitted effect of over 50% in size
Target sequence (Q8WZA2 whole entry, looked up): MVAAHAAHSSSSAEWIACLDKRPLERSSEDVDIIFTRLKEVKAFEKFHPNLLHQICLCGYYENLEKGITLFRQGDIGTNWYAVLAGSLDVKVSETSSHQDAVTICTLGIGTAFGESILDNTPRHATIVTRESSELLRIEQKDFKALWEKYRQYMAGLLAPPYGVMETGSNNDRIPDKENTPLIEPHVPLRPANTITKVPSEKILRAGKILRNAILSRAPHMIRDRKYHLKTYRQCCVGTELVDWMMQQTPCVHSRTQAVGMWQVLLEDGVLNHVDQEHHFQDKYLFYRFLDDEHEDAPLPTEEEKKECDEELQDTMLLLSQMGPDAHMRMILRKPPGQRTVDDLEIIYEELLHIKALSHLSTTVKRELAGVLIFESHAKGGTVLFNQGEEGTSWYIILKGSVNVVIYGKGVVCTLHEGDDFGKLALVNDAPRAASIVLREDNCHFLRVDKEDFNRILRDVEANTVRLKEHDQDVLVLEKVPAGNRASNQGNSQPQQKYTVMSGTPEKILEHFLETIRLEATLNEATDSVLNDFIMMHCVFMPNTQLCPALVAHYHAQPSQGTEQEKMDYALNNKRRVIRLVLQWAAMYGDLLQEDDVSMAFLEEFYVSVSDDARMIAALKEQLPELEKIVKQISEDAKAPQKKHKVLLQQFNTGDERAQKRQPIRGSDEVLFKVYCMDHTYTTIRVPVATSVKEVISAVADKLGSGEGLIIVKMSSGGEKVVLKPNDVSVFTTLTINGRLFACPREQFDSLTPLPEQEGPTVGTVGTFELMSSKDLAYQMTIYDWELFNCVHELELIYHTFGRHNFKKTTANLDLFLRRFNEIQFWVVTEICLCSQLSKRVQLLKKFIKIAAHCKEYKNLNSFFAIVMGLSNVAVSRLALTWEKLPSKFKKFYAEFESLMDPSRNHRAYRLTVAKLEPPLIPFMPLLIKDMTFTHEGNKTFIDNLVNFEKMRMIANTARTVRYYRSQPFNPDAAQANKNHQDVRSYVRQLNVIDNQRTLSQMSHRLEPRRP
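Exchange assay: 100 nM EPAC2 with 250 nM Rap1B-BODIPY-GDP and 50 uM GDP. Fluorescence (ex 480/em 540 nm) read every 5 min for 30 min at room temperature. Data normalized to 6.5 mM cAMP as agonist control.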
USP1-UAF1 inh – inhibitors of human USP1/UAF1 deubiquitinase; AID 743255; Potency, µM (titrated, usually from 57.1 µM), for inactives: top-dose activity change, negative = inhibition, hits mostly inhibitors; recombinant USP1/UAF1, Ub-Rhodamine cleavage fluorescence; O94782; hit rate 0.23% among 390,000; further: on the % scale 0 is the no-effect control and ±100 the full control effect; nearly all actives have a fitted effect of over 60% in size
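USP1/UAF1 complex at 1 nM was preincubated with compound for 15 min at room temperature, then Ub-Rho substrate (150nM final) was added. Fluorescence (480/540 nm) was read kinetically, 6 reads every 60 seconds.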
USP2a block – USP2a (human) protease inhibition; Potency, µM (highest dose often 38.3 µM), inactives show top-dose activity change, negative = inhibition, hits mostly inhibitors; O75604; hit rate 0.01% among 330,000; USP2 core, Ub-CHOP2 coupled fluorogenic reporter, 485/531; AID 463254;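 further: plate controls were DMSO wells for no effect and full inhibition by NEM control for full effect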
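Cell-free coupled assay: 10nM USP2 core preincubated 30min RT with compound in Tris-HCl pH 8.0/CaCl2/CHAPS buffer, then 25nM Ub-CHOP2 and 25nM reporter substrate; fluorescence (Ex 485/Em 531) read after 60min RT, normalized to NEM inhibition, concentration-response curves fitted.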
EPAC2 antag – blocks human EPAC2 exchange factor; Q8WZA2; Potency, µM (highest dose often 114 µM), for inactives: at the top dose activity, negative = inhibition, hits mostly inhibitors; hit rate 0.18% among 360,000; EPAC2 GEF exchange of Rap1B-BODIPY-GDP, fluorescence; AID 720708; further: on the % scale 0 is the no-effect control and ±100 the full control effect; nearly all actives have a fitted effect of over 45% in size
Starred values were filed as active, the others as inactive; ? = inconclusive; / = no result given; [ ] = dose if it differs, or a comment. Most compounds without a hit are left out; they make up all but 0.44% or so of the library. The call rests on the fitted dose curve; in most records, active means well fitted curve in the direction sought with a large enough effect; inconclusive means small, poorly fitted or top-dose-only effect, or another doubt; inactive means no such curve, though single readings can be large; an effect the other way counts as inactive or inconclusive. Potency means the concentration at half of the fitted maximal effect.

SMILES	EPAC1 antag	EPAC1 agonist	EPAC2 agonist	USP1-UAF1 inh	USP2a block	EPAC2 antag
C[C@H](CO)N1C[C@H](C)[C@@H](CN(C)C(=O)NC2CCCCC2)Oc2c(cccc2N(C)C)C1=O	6%	-21%	-7%	?	7%	9%
CCN(CC)C(=O)c1ccc2c(c1)C1C=CCC1C(C(=O)O)N2 (stereo unspecified)	-14%	21%	6%	25µM*	6%	38%
COCCCn1c(N)c(C(=O)Nc2ccccc2)c2nc3ccccc3nc21	3%	2%	5%	?	-1%	-2%
Cn1cc(C=C2C(=O)NC(=O)NC2=O)c2ccccc21	-29%	13%	?	28µM*	3%	43%
CCCCn1c(NC(=O)c2ccc(Br)o2)c(C(=O)OCC)c2nc3ccccc3nc21	?	-5%	13%	25µM*	5%	?
CCCCn1c(O)c(C(=O)/C=C/c2c[nH]c3ccccc23)c(=O)[nH]c1=O	12%	14%	9%	25µM*	0%	5%
Cc1ccc(N2C(=O)NC(=O)/C(=C\c3cccn3C(C)(C)C)C2=O)cc1	-11%	-12%	-16%	-17%	2%	7%[57.1 µM]
O=C1NC(=O)N(Cc2ccccc2)C(=O)/C1=C\c1ccco1	?	-15%	-3%	-15%	-1%	-3%
O=C(O)C(NC(=O)c1ccccc1)=C(Cl)Cl	?	0%	3%	-5%	/	2%
CCCCN1C(=O)/C(=C\c2ccco2)C(=O)N(CCc2ccccc2)C1=O	25µM*	0%	7%	-12%	?	-1%
COc1ccccc1N=Nc1ccc(N)c(C)c1	?	5%	7%	-4%	-7%	-4%
CNS(=O)(=O)c1ccc(N=Cc2c(O)n(-c3cccc(C)c3)c(=O)[nH]c2=O)cc1	10%	12%	26%	-5%	1%	-4%
Cn1ncnc2c(=O)n(C)c(=O)nc1-2	?	-7%	?	0.032µM*	1%	-29%
COc1ccc(N=Cc2c(O)n(Cc3ccccc3)c(=S)[nH]c2=O)c(OC)c1	-9%	11%	100µM*	12%	17%	1%
N#Cc1cc(NC(=O)c2ccc(Cl)cc2)ccc1Sc1ccccc1	5%	-14%	-14%	/	/	?
COc1ccc(OC)c(/C=N/OC(=O)Nc2ccc(Cl)cc2)c1	-16%	6%	18%	-28%	1%	6%
CCN(CC)c1ccc(N=Cc2c(O)n(CCC3=CCCCC3)c(=O)[nH]c2=O)cc1	7%	5%	?	193%	2%	56µM*
COc1ccccc1Cc1c(-c2ccc(C)cc2)nc2cc(C)c(Br)c(C)n12	-20%	?	15%	/	/	7%
Cc1cc2c(C(C)C)c(O)c(O)c(C=O)c2c(O)c1-c1c(C)cc2c(C(C)C)c(O)c(O)c(C=O)c2c1O	/	/	/	/	5.6µM*	/
O=[N+]([O-])c1ccc(N2CCCCCC2)c2nonc12	67%	100µM*	100µM*	28µM*	?	42%
CCn1c(SCC(=O)Nc2nncs2)nnc1-c1ccco1	35%	-2%	2%	-15%	3%	13%
COc1ccc(OC)c(N=Cc2c(O)n(Cc3ccccc3)c(=S)[nH]c2=O)c1	6%	8%	?	28µM*	1%	4%
O=c1[nH]c(=S)n(-c2ccccc2F)c(O)c1C=Nc1ccc(N2CCOCC2)cc1	88%	56µM*	?	25µM*	4%	93%
CC(=O)Nc1ccc(N(C(=O)Cn2nnc3ccccc32)C(C(=O)NC2CCCC2)c2ccc(O)c(O)c2)cc1 (stereo unspecified)	?	6%	3%	-23%	8%	-4%
O=C1C(=Cc2cn(-c3ccccc3)nc2-c2ccc(OCc3ccc(Cl)cc3)cc2)SC(=S)N1CCS(=O)(=O)O	?	7%	25%	/	/	44%
SMILES	EPAC1 antag	EPAC1 agonist	EPAC2 agonist	USP1-UAF1 inh	USP2a block	EPAC2 antag
CN1C[C@@H]2[C@@H]3C(=O)N(Cc4ccccc4)C(=O)[C@@H]3[C@](Cc3ccccc3)(C1=O)N2C(=O)c1ccc(F)cc1	-4%	1%	6%	?	/	-12%
Cc1ccccc1N1C(=O)NC(=O)/C(=C/c2ccc(N3CCOCC3)o2)C1=O	25%	19%	-9%	25µM*	?	-20%
CCC(C)c1ccc(N2C(=O)NC(=O)/C(=C/c3cccn3CCOc3ccc(C)cc3)C2=O)cc1 (stereo unspecified)	45µM*	-23%	-31%	1%	4%	-2%
N=C1/C(=C\c2ccc(OC(=O)c3ccccc3Cl)cc2)C(=O)N=C2SC(N3CCOCC3)=NN12	?	-5%	4%	?	-2%	-10%
Nc1ccc2ccc3cccc[n+]3c2c1	342%	100µM*	112µM*	28µM*	?	360%
Cc1ccc([C@H]2C[C@H](n3cc(C4CC4)nn3)[C@@H](O)CN2Cc2cccs2)cc1	-12%	-7%	6%	?	/	0%
CC(C)C(=O)Nc1ccc([N+](=O)[O-])c(C(F)(F)F)c1	16%	-17%	-1%	?	-1%	-19%
CCOC(=O)[C@]12Cc3ccccc3[C@H]1N(Cc1ccccc1)C(=O)c1cc(OC)ccc12	-24%	4%	8%	/	/	28µM*
CCCCn1c(NS(=O)(=O)c2ccccc2)c(C(=O)OCC)c2nc3ccccc3nc21	-17%	3%	11%	22µM*	-22%	-6%
Cc1ccccc1-n1c(O)c(/C=C/C=Nc2ccccc2)c(=O)[nH]c1=O	64%	89µM*	?	32µM*	?	89%
Cc1cccc(-n2c(O)c(/C=C/C=Nc3ccccc3)c(=O)[nH]c2=O)c1	6%	100µM*	-22%	?	?	9%
CCOC(=O)[C@]12Cc3cc(OC)ccc3[C@H]1N(Cc1ccccc1)C(=O)c1cc(OC)ccc12	-13%	-8%	6%	/	/	-29%
COc1cccc(C(C)(O)c2nc(-c3cccc(F)c3)cs2)c1 (stereo unspecified)	-25%	-7%	6%	/	/	?
CN(c1ccc(O)cc1)c1ccc([N+](=O)[O-])c2nonc12	-17%	3%	0%	-16%	/	-23%
O=C(C[C@@H]1C[C@@H]2c3cc(NS(=O)(=O)c4ccc(F)cc4)ccc3O[C@@H]2[C@H](CO)O1)N1CCc2ccccc2C1	-8%	9%	9%	?	/	-25%
O=C1C=C(N2CC2)c2ccccc2C1=O	?	14%	15%	7.1µM*	/	?
Brc1nc(-c2ccccc2)nc(-c2ccccc2)c1Br	3%	-4%	2%	-11%	/	-27%
CN1/C(=C\C=C2C(=O)NC(=S)NC2=O)C(C)(C)c2ccccc21	131%	?	50µM*	?	?	200%
O=[N+]([O-])c1ccc(NCc2ccccc2)c2nonc12	34%	56µM*	56µM*	22µM*	?	36%
